From PubChem BioAssay (NCI)
The panel holds about 79,000 compounds, 15% with a hit somewhere; the sample as a whole holds those more often. Cut-off read from the data, not from the text of the source: active = growth inhibition above about 70%; inactive = the rest.

Assays:
[1] = NCI Yeast Anticancer Drug Screen. Data for the rad50 strain (AID 155);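 note: 0% = growth of vehicle-only cultures of the same strain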; settings: S. cerevisiae rad50 strain growth inhibition; at 50.0 µM; hits give high values
In short: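 DNA repair mutant yeast, compound exposure, growth read-out; inhibition is taken relative to vehicle.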

[2] = NCI Yeast Anticancer Drug Screen. Data for the mec2-1 strain (AID 157); settings: S. cerevisiae mec2-1 strain, at 50.0 µM, hits give high values
In short: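 Strain: mec2-1 (DNA repair/cell cycle alteration). Compound exposure, then growth measured; inhibition expressed relative to vehicle.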

[3] = NCI Yeast Anticancer Drug Screen. Data for the sgs1 mgt1 strain (AID 161);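 note: 0% = growth of cultures given vehicle only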; settings: S. cerevisiae sgs1 mgt1 strain, at 50.0 µM, hits give high values
In short: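 Mutant yeast exposed to compound; growth scored against vehicle-only wells.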

[4] = NCI Yeast Anticancer Drug Screen. Data for the cln2 rad14 strain (AID 165);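 note: 0% = growth equal to vehicle treated cultures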; settings: S. cerevisiae cln2 rad14 strain, at 50.0 µM, hits give high values
In short: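 Compounds are applied to the cln2 rad14 yeast strain, and growth is then compared with that of vehicle-treated cultures to give inhibition.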

[5] = NCI Yeast Anticancer Drug Screen. Data for the bub3 strain (AID 167); settings: S. cerevisiae bub3 mutant strain, at 50.0 µM, hits give high values
In short: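 In this screen, a yeast mutant lacking normal mitotic checkpoint function is challenged with compound. Relative growth versus vehicle gives the inhibition value.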

[6] = NCI Yeast Anticancer Drug Screen. Data for the mlh1 rad18 strain (AID 175); settings: S. cerevisiae mlh1 rad18 strain growth inhibition; at 50.0 µM; hits give high values
In short: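 Read-out is yeast growth inhibition, calculated against vehicle-only controls. The compound was applied to a strain engineered with DNA damage repair alterations.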

Measured: growth inhibition

CCOc1ccccc1NC(=O)C(=O)CC(=O)c1sc(Nc2nnc(-c3ccc(Cl)c(Cl)c3)o2)nc1C
inactive: [1] 20.5% | [2] -11.6% | [3] 21.1% | [4] 21.4% | [5] 31.4% | [6] 17.8%

NC(=O)Cc1nc(O)cc(=O)[nH]1
inactive: [1] -8.45% | [2] -9.1% | [3] -8.3% | [4] -13.1% | [5] -1.9% | [6] -2.15%

FC(F)(F)c1ccc(C(Nc2nncs2)Nc2nncs2)cc1
inactive: [1] -6.9% | [2] -6.7% | [3] -4.5% | [4] -8.35% | [5] 7.6% | [6] 0.75%

CCC(CO)Nc1nc2c(Cl)cc(Cl)cc2c2ccccc12 (stereo unspecified)
inactive: [1] 11.1% | [2] 1.55% | [3] 18.4% | [4] -12.3% | [5] 12% | [6] 41.2%

CC(=O)Oc1cc(C(C)C)c(OCCN(C)C)cc1C
inactive: [1] -0.15% | [2] 10.3% | [3] 0.45% | [4] -3.6% | [5] -0.5% | [6] -4.1%

C=CCOc1cc2c(cc1C(C)c1ccc(OCC)c(C)c1)OCO2 (stereo unspecified)
inactive: [1] 4.35% | [2] -8.95% | [3] -4.85% | [4] -70.5% | [5] 7.15% | [6] -1.6%

COc1cc(C=O)cc([N+](=O)[O-])c1O
inactive: [1] -2.2% | [2] -9.75% | [3] -2.2% | [4] 1.05% | [5] -0.45% | [6] -6.1%

CC(=O)N[N+](C)(C)C
inactive: [1] -20% | [2] -39.2% | [3] 11.5% | [4] 4.05% | [5] 1.2% | [6] 7.9%

O=C(c1ccc(Cl)cc1)C(c1ccccc1)N1CCCCC1 (stereo unspecified)
inactive: [1] 2.05% | [2] -8.15% | [3] -0.1% | [4] -45.8% | [5] -1.6% | [6] 6.85%

CC(C)(C)OC(=O)NC(Cc1ccccc1)OCc1ccccc1 (stereo unspecified)
inactive: [1] -11.3% | [2] -25.2% | [3] -0.05% | [4] 11.8% | [5] -15.4% | [6] -19.7%

COc1ccc(-n2[nH]c3c(cnc4ccccc43)c2=O)cc1
inactive: [1] 6.35% | [2] -33.9% | [3] -33% | [4] -10.8% | [5] -22.8% | [6] 2%

O=S(=O)(N1CCOCC1)N1CCOCC1
inactive: [1] -3.9% | [2] -7.7% | [3] -3.55% | [4] -25.6% | [5] 25.6% | [6] 3.85%

CC(C)CC(=O)c1ccccn1
inactive: [1] -10.1% | [2] -30.9% | [3] -16.1% | [4] 7.95% | [5] -19% | [6] -0.35%

CN(C)c1ccc(Cc2ccc(N(C)C)c3cccnc23)c2ncccc12
inactive: [1] -5.45% | [2] -9.65% | [3] 13.7% | [4] -13.4% | [5] 12.3% | [6] 1.4%

COCCNC(=O)/C=C\C(=O)O
inactive: [1] 3.35% | [2] -3.55% | [3] -2.95% | [4] -49.4% | [5] 12.2% | [6] -3.8%

CC(CC(=O)Nc1ccccc1)C(=O)O (stereo unspecified)
inactive: [1] 7.85% | [2] -7.1% | [3] -10.8% | [4] -26.4% | [5] 5.55% | [6] 2.55%

NC(Cc1ccsc1)C(=O)O (stereo unspecified)
inactive: [1] 0.15% | [2] 10.7% | [3] -22.7% | [4] -45.2% | [5] 20.5% | [6] -30.8%

CCN(CC)C(CC(=O)c1ccccc1)C(=O)c1ccccc1 (stereo unspecified)
inactive: [1] 23.9% | [2] 16.5% | [3] 13.2% | [4] -10% | [5] 13.3% | [6] 49.6%

COc1ccc(NC(=O)C2=C(SC)C(C#N)C(=O)N=C2N)cc1 (stereo unspecified)
inactive: [1] -25.1% | [2] -12.5% | [3] 0.2% | [4] 19.7% | [5] -31.4% | [6] 1.3%

CCCC(=O)OCCc1ccccc1
inactive: [1] 12.8% | [2] 10.3% | [3] 16.4% | [4] -65.5% | [5] 5.1% | [6] -26%

CS(=O)(=O)OCCN(CCOS(C)(=O)=O)c1ccc(N=Nc2ccccc2C(=O)O)cc1
inactive: [1] 27.9% | [2] 21.9% | [3] 21.6% | [4] 24.8% | [5] 19.1% | [6] 32.4%
